Measured values published in PubChem BioAssay AID485273 (Sanford-Burnham Center for Chemical Genomics, 2010).
The whole screen tested about 330,000 compounds, of which about 1,500 (0.45%) were called active. This is one part of a sample in which actives are shown more often than they occur. No stated cut-off is given here; in the data, active means inhibition above about 45% (passing the limit was not always enough); inconclusive means no clear call, values can overlap the other calls.

What follows are molecules tested against Ubiquitin-conjugating enzyme E2 N (Homo sapiens) (UniProt P61088) (assay: UBC13 polyubiquitin chain formation inhibitors, primary screen, biochemical, TR-FRET, uHTS (AID 485273)). Details: at 20 µM, active compounds read high.
Chain of Ubiquitin-conjugating enzyme E2 N (Homo sapiens) (P61088 whole entry, looked up): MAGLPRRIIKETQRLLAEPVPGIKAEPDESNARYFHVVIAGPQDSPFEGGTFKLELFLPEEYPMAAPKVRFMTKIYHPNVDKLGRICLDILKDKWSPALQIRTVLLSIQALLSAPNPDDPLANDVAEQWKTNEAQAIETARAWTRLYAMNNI
In the case of CNCC(O)c1cc(F)c(OCc2ccccc2)c(OCc2ccccc2)c1F (stereo not given), the inhibition is reported as 69.2% (active). With CCN(N=Nc1nonc1OC)c1nonc1OC the inhibition was -6.3% (inactive). In the case of O=C1NC(=O)C(CCc2ccccn2)(Cc2cccc(Cl)c2Cl)C(=O)N1c1ccc(Br)cc1 (stereo not given), the inhibition is reported as 0.9% (inactive). For CCOC(=O)c1c(C)c(C(=O)N2CCC3(CC2)OCCO3)c(C)n1CC, the inhibition was -14.5% (inactive). CCCC[N+]1(C)C2CC(OC(=O)C(CO)c3ccccc3)CC1C1OC12 (stereo not given) was tested, and the inhibition was 1.6% (inactive).
